High-throughput results deposited in PubChem by National Center for Advancing Translational Sciences (NCATS).
Shiga toxin inh = blocks Shiga toxin action in Vero cells; Vero cells, Shiga toxin protein synthesis inhibition reporter; inhibition, % at 38.7 µM; hit rate 9.2% among 290,000; in the data active = inhibition mostly above about 28%, no sharp cut-off; inactive = mostly below about 43%
CHX counter = affects cycloheximide protein synthesis inhibition readout, counter-screen | cell reporter, cycloheximide protein synthesis inhibition counterscreen | max response, % | hit rate 12% among 300,000 | AID 2314; in the data active = max response mostly above about 13%, no sharp cut-off; inactive = mostly below about 14%; also: read at 38.3 µM for the half of the compounds with a filed dose
HCV inh = blocks hepatitis C virus | Potency, µM (highest dose often 41.8 µM), most hits filed as inhibitors | hit rate 3.4% among 340,000 | Huh7.5.1 HCVcc-Cre infection, luciferase reporter, 44 h
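Infectious HCV cell culture screen: compound-treated cells (1,000/well, pre-plated 4 h) are infected with HCVcc-Cre at roughly 0.5 moi and grown 44 h. Infection is quantified by luciferase signal after 15 min substrate incubation at room temperature.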
Pf growth 96h = P. falciparum growth inhibition at 96 hour, primary screen for plastid delayed-death inhibitors. P. falciparum luciferase reporter growth, 96 h. Potency, µM (top dose mostly 28.7 µM), usual class: inhibitors. hit rate 6.9% among 320,000. AID 504834
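Infected RBCs, 2% Hct / 0.05% parasitemia final; luciferase-reporter P. falciparum; cpd 96 h, 37 C, 5% CO2; luciferase detection reagent; luminescence.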
HCMV antiviral = blocks human cytomegalovirus replication. activity change, negative = inhibition, % at 57.5 µM. HFF cells, HCMV-luciferase reporter, 72 h; active compounds read low. hit rate 4.5% among 410,000; in the data active = activity change below about -60%; inconclusive = no clear call, values can overlap the other calls; inactive = above about -39%
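Steps: HFFs plated, 16 h 37C; compounds added; HCMV-luciferase added to MOI 1 PFU/cell; 72 h 37C; OneGlo reagent, 5 min room temperature; luminescence read, normalized to controls.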
Pf growth 48h = inhibits P. falciparum growth in the first generation, 48 h. Potency, µM (doses to about 28.7 µM), usual class: inhibitors. hit rate 5.9% among 310,000. P. falciparum luciferase growth in erythrocytes, 48 h
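First compound was added to culture medium, then infected red cells at 0.1% parasitemia and 2% hematocrit (final). After incubation at 37 C under 5% CO2, luciferase detection reagent was dispensed and light output recorded.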
Hits are given with their value; n = inactive; u = inconclusive; x = not tested or not shown; [ ] = remark or other dose. In the library only some 21% were active in any assay of this set; here they are far more common. Unless noted, calls follow the shape of the dose curve; as a rule, active = well fitted inhibition curve with a large enough effect; inconclusive = small, poorly fitted or top-dose-only effect, or another doubt; inactive = no such curve, though single readings can be large or run the other way.

SMILES | Shiga toxin inh | CHX counter | HCV inh | Pf growth 96h | HCMV antiviral | Pf growth 48h
CC(=O)N1CCN(CC(=O)Nc2ccc([N+](=O)[O-])cc2Br)CC1 | n | n | u | n | n | n
NC(=O)C1CCN(c2nc(-c3ccccc3)cs2)CC1 | x | x | x | u | x | n
COc1ccccc1NC(=O)Cc1coc2cc(C)ccc12 | n | 24.0 | n | n | n | x
Oc1ccccc1N1CCN(c2ncnc3scc(-c4ccc(F)cc4)c23)CC1 | n | n | 11.2µM | u | -81.4 | 13.1µM
C=CCN1C(=O)C(Cc2ccc(Br)cc2)S/C1=N\N=C\c1ccco1 (stereo unspecified) | n | n | n | 12µM | n | n
FC(F)(F)C(F)(F)C(F)(F)c1nc2nc(Cl)c(Cl)nc2[nH]1 | x | x | x | x | n | x
CO/C([O-])=N/c1c[n+](-c2ccc(C)cc2)no1 | 42.9 | 22.2 | n | n | n | n
Nc1c2c(nc3ccc(Br)cc13)N(Cc1ccccc1)CC2 | n | n | 10µM | n | n | n
Cc1ccc(CS/C(Nc2ccccc2C)=C(\C#N)C(=O)NCc2ccco2)c(C)c1 | 90.8 | 66.2 | n | n | n | 2.33µM
Cc1nnc2n(-c3ccccc3)c(=O)c3c4c(sc3n12)CCCC4 | n | n | n | n | n | n
O=C1NC(=O)[C@]2(Cc3ccccc3N3CCN(c4ccccc4)CC32)C(=O)N1Cc1ccccc1 (stereo partly specified) | 54 | 30 | n | 9.3µM | n | u
O=C(Nc1cccnc1)c1ccc(-c2ccccc2)cc1 | 72 | 33 | u | n[1.15 µM] | n | n
O=C(COC(=O)c1cccc(O)c1)c1ccccc1 | x | x | n | n | n | n
CN(CCCCCCCCCCN(C)C(=O)Oc1cccc([N+](C)(C)C)c1)C(=O)Oc1cccc([N+](C)(C)C)c1 | x | x | u | 0.074µM | n | 0.12µM
C(#Cc1ccccc1)CN1CCOCC1 | 96 | 31 | n | n | u | n
O=S(=O)(c1ccccc1F)N1CCN(Cc2cc3c(cc2Br)OCCO3)CC1 | x | x | u | 8.3µM | n | u
CCOC(=O)[C@@H]1[C@H]2COc3cc(OC)ccc3[C@@H]2N2C(=O)N(c3ccc(Cl)cc3)C(=O)[C@]12C | x | x | n | x | n | x
CCCCOc1c(Br)cc(CNCCCN2CCOCC2)cc1OC | n | n | 4µM | 10µM | n | 13µM
Cc1c(Cl)c([N+](=O)[O-])nn1CC(=O)NCc1ccc(Cl)cc1 | n | n | n | u | n | n
CCCCC(=O)Nc1ccc2oc(-c3cccnc3)nc2c1 | 60 | 31 | n | n | n | n
O=[N+]([O-])c1cc(C(F)(F)F)cc([N+](=O)[O-])c1Sc1n[nH]c(C(F)(F)F)n1 | n | n | n | u | n | 5.2µM
O=C(Oc1cccc(/C=N/NC(=O)c2ccccn2)c1)c1ccc([N+](=O)[O-])cc1 | n | n | n | n | n | n
COc1ccc2sc(-c3ccc(SC)cc3)c(-c3ccc(O)cc3)c2c1 | x | x | 13µM | x | n | x
COc1cccc(NC(=O)Cn2c(=O)n(-c3ccccc3)c(=O)c3c2c2cc(OC)ccc2n3C)c1 | x | x | x | x | n | x
CC(C)(C)OC(=O)N1CCC(c2c(C(=O)N3CCCCC3)cnn2-c2ccccc2Cl)CC1 | x | x | x | x | n | x
SMILES | Shiga toxin inh | CHX counter | HCV inh | Pf growth 96h | HCMV antiviral | Pf growth 48h
CC(=O)N1CCN(C(=O)c2cc(S(=O)(=O)N3CCCCC3)ccc2Cl)CC1 | x | x | n | n | n | n
CC(C)C(=O)Nc1nnc(S(=O)(=O)N(C)c2ccc(Cl)cc2)s1 | n | n | n | 2.94µM | n | n
Cc1ccc(CNC(=O)Nc2cc(C(=O)NCc3cccc(F)c3)ccc2N2CCCC2)cc1 | x | x | x | x | n | x
CCCCCC(=O)NC(=S)Nc1cccc(C(C)=O)c1 | 32.3 | 22.6 | n | u | n | n
O=C(c1cccc(-c2nnc(-c3ccccc3)o2)c1)N1CCCCC1 | 65.8 | 51.3 | n | n | n | n
CCCCOC(=O)c1ccc(NC(=S)NC(=O)c2c(Cl)cnn2CC)cc1 | n | n | n | n | n | n
CCOCCc1nnc(NC(=O)c2cc(OC)c(OC)c(OC)c2)s1 | n | n | n | x | n | n
COc1ccc(NS(=O)(=O)c2cc(NC(=O)c3ccc(Cl)cc3)ccc2N2CCOCC2)cc1 | x | x | 7.9µM | x | u | x
Fc1cccc(Cc2c(-c3cccc(Cl)c3)nc3c(Cl)cc(C(F)(F)F)cn23)c1 | x | x | x | x | n | x
